Test results reported in the supplement of paper PMC10849652.
About 8,800 targets were measured; listed, in parts, are those with a hit and a random draw of the rest. About 0.5% of all pairs of compound and target were hits.

Assays:
Test in all cases: log2 fold change, soluble protein after heating vs DMSO (PISA); higher = thermal stabilisation; K562 lysate, 10 uM; active = over 0.2 and 3.5 SD of the protein, either way, in both replicates (recomputed)
lapatinib = compound: CS(=O)(=O)CCNCc1ccc(-c2ccc3ncnc(Nc4ccc(OCc5cccc(F)c5)c(Cl)c4)c3c2)o1 [lapatinib]
Outline: (§1)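 Quantification was by TMTpro 16plex LC-MS/MS with equalised channel sums, applied to the supernatant after 21,000xg for 90 min. Samples were crude K562 extract at 1 mg/mL protein in PBS pH 7.4 with 1 mM MgCl2, treated with 10 μM compound for 30 min, heated for 3 min across 48°C-58°C, pooled and brought to 0.5% NP-40 at 4°C. Values are log-two fold changes in thermal stability relative to solvent controls, from duplicates.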

pictilisib = compound: CS(=O)(=O)N1CCN(Cc2cc3nc(-c4cccc5[nH]ncc45)nc(N4CCOCC4)c3s2)CC1 [pictilisib]
Outline: as §1

bafetinib = compound: Cc1ccc(NC(=O)c2ccc(CN3CC[C@H](N(C)C)C3)c(C(F)(F)F)c2)cc1Nc1nccc(-c2cncnc2)n1 [bafetinib]
Outline: as §1

nilotinib = compound: Cc1cn(-c2cc(NC(=O)c3ccc(C)c(Nc4nccc(-c5cccnc5)n4)c3)cc(C(F)(F)F)c2)cn1 [nilotinib]
Outline: as §1

[1] = compound: Cc1nc(Nc2n[nH]c3c2CN(C(=O)N[C@H](CN(C)C)c2ccccc2)C3(C)C)c2sccc2n1
Outline: as §1

[2] = compound: Cc1ncc(-c2ccnc(Nc3ccc(S(C)(=O)=O)cc3)n2)n1C(C)C
Outline: as §1

tipifarnib = compound: Cn1cncc1[C@@](N)(c1ccc(Cl)cc1)c1ccc2c(c1)c(-c1cccc(Cl)c1)cc(=O)n2C [tipifarnib]
Outline: as §1

[3] = compound: NC(=O)c1cnc(N[C@@H]2CCCC[C@@H]2N)nc1Nc1cccc(-n2nccn2)c1
Outline: as §1

crizotinib = compound: C[C@@H](Oc1cc(-c2cnn(C3CCNCC3)c2)cnc1N)c1c(Cl)ccc(F)c1Cl [crizotinib]
Outline: as §1

[4] = compound: C[C@H](C1=CC=C(C=C1)C(=O)NC2=C3C=CNC3=NC=C2)N
Outline: as §1

duvelisib = compound: C[C@H](Nc1ncnc2nc[nH]c12)c1cc2cccc(Cl)c2c(=O)n1-c1ccccc1 [duvelisib]
Outline: as §1

gandotinib = compound: Cc1cc(Nc2cc(CN3CCOCC3)c3nc(C)c(Cc4ccc(Cl)cc4F)n3n2)n[nH]1 [gandotinib]
Outline: as §1

doramapimod = compound: Cc1ccc(-n2nc(C(C)(C)C)cc2NC(=O)Nc2ccc(OCCN3CCOCC3)c3ccccc23)cc1 [doramapimod]
Outline: as §1

[5] = compound: Cc1cccc(CC(=O)N2CCc3c2ccc(-c2cn(C)c4ncnc(N)c24)c3F)n1
Outline: as §1

dasatinib = compound: Cc1nc(Nc2ncc(C(=O)Nc3c(C)cccc3Cl)s2)cc(N2CCN(CCO)CC2)n1 [dasatinib]
Outline: as §1

[6] = compound: Cn1cc(-c2ccc3c(c2)CCN3C(=O)Cc2cccc(C(F)(F)F)c2)c2c(N)ncnc21
Outline: as §1

quisinostat = compound: Cn1cc(CNCC2CCN(c3ncc(C(=O)NO)cn3)CC2)c2ccccc21 [quisinostat]
Outline: as §1

[7] = compound: NC(=O)Nc1cc(-c2cccc(F)c2)sc1C(=O)N[C@H]1CCCNC1
Outline: as §1

[8] = compound: NC1(c2ccc(-c3nc4ccn5c(=O)[nH]nc5c4cc3-c3ccccc3)cc2)CCC1
Outline: as §1

tozasertib = compound: Cc1cc(Nc2cc(N3CCN(C)CC3)nc(Sc3ccc(NC(=O)C4CC4)cc3)n2)n[nH]1 [tozasertib]
Outline: as §1

Measured: log2 fold change

ADK, A0A5F9ZH76
inactive: lapatinib -0.013 | pictilisib -0.074 | bafetinib 0.147 | nilotinib -0.267 | [1] 0.089 | [2] 0.065 | tipifarnib 0.487 | [3] -0.083

ANKRD10 (UniProt Q9NXR5)
Sequence of UniProt Q9NXR5 (Q9NXR5 whole entry, looked up): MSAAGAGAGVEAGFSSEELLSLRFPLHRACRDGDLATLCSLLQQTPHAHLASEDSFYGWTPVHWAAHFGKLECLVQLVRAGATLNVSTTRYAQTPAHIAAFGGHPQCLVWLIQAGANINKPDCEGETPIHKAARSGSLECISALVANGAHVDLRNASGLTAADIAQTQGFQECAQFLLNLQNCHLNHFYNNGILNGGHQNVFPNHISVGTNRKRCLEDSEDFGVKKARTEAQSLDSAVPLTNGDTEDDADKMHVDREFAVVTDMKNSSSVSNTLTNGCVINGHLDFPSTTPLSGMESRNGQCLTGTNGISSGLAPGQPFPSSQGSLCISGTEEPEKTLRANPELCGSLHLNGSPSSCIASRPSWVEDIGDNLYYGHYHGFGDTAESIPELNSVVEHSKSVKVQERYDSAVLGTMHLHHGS
inactive: lapatinib -0.074 | pictilisib 0.184 | crizotinib 0.017 | [4] -0.032 | duvelisib -0.052 | gandotinib -0.088 | doramapimod -0.079 | bafetinib -0.112 | [5] 0.007 | nilotinib -0.042 | [1] -0.021 | dasatinib -0.05 | [2] 0.021 | [6] 0.012 | quisinostat 0.001 | tipifarnib -0.028 | [7] 0.036 | [3] 0.168 | [8] -0.029

ANXA13 isoform 2 (UniProt P27216)
Sequence of UniProt P27216 (P27216 whole entry, looked up): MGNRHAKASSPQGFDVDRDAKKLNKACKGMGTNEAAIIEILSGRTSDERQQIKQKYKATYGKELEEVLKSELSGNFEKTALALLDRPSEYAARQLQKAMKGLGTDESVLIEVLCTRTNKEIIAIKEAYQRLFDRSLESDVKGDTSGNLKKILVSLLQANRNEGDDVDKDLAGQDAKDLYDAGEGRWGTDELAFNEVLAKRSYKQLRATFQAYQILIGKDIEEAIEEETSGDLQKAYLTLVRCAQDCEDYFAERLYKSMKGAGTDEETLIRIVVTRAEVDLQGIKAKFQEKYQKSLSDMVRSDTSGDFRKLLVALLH
inactive: lapatinib -0.111 | pictilisib -0.03 | crizotinib 0.011 | [4] 0.057 | duvelisib -0.116 | doramapimod 0.038 | bafetinib -0.195 | [5] 0.284 | nilotinib -0.001 | [1] 0.005 | dasatinib 0.007 | [2] -0.079 | [6] 0.104 | quisinostat -0.022 | tipifarnib 0.123 | [7] 0.023 | [3] 0.032 | [8] 0.078
active: gandotinib 0.545

ADAM17 (UniProt P78536)
Sequence of UniProt P78536 (P78536 whole entry, looked up): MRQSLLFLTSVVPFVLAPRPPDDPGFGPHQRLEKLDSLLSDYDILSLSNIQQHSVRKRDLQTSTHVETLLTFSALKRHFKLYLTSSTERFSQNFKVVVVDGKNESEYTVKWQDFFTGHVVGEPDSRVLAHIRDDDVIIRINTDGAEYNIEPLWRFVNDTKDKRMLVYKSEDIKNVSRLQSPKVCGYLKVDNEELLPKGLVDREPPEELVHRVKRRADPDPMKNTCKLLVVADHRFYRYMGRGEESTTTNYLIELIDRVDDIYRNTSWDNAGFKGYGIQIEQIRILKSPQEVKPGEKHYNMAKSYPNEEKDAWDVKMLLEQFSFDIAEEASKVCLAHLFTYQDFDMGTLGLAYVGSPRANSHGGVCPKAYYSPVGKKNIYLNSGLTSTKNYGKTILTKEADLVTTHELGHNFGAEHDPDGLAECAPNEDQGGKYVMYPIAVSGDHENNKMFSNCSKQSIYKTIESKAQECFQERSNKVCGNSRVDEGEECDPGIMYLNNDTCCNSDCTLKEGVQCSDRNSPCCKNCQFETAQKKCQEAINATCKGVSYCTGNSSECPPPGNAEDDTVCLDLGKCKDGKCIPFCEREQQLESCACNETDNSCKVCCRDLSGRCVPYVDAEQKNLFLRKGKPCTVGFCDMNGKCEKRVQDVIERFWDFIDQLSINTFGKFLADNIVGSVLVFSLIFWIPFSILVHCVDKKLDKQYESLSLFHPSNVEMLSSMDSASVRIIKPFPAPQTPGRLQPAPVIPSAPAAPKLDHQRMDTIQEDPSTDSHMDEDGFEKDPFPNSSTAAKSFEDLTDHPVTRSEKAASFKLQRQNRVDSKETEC
inactive: pictilisib 0.032 | crizotinib 0.051 | [4] 0.008 | duvelisib 0.024 | gandotinib 0.054 | tozasertib -0.015 | doramapimod -0.06 | bafetinib 0.019 | [5] 0.099 | nilotinib -0.093 | [1] -0.151 | dasatinib -0.032 | [2] 0.021 | [6] 0.054 | quisinostat 0.01 | tipifarnib 0.039 | [7] 0.002 | [8] -0.012

ALKBH1 (UniProt Q13686)
Sequence of UniProt Q13686 (Q13686 whole entry, looked up): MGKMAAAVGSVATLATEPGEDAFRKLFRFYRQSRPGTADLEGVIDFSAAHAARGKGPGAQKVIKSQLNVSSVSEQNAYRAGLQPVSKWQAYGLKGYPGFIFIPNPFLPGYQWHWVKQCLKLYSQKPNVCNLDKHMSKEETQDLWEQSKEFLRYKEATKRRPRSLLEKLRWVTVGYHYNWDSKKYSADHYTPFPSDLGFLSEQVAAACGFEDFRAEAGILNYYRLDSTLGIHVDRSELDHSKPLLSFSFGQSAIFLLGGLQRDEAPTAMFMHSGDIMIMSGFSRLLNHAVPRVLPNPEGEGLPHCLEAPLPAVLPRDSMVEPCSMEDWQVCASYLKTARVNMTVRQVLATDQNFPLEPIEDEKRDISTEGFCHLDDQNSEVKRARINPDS
inactive: [4] -0.016 | duvelisib 0.014 | gandotinib 0 | tozasertib 0.09 | [5] 0.048 | nilotinib -0.087 | [1] -0.026 | dasatinib -0.249 | [2] -0.052 | [6] 0.007 | tipifarnib 0.137 | [8] 0.116

ABI1 isoform 6 (UniProt Q8IZP0)
Sequence of UniProt Q8IZP0 (Q8IZP0 whole entry, looked up): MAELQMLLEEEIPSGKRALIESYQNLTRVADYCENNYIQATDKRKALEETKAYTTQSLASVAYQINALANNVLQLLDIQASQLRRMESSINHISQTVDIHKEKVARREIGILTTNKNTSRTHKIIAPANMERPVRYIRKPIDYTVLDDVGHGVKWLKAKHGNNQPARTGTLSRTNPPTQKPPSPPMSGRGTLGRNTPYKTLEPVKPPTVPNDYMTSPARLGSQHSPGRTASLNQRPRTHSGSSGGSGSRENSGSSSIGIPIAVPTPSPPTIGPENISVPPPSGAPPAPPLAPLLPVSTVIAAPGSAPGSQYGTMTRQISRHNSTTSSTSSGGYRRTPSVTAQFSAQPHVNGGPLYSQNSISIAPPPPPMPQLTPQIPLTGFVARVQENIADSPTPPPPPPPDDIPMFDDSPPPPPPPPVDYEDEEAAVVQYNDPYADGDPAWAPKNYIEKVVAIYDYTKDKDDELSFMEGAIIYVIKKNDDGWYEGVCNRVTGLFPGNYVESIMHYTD
inactive: lapatinib 0.007 | tozasertib -0.061 | [3] 0.113

AGPAT2 (UniProt O15120)
Sequence of UniProt O15120 (O15120 whole entry, looked up): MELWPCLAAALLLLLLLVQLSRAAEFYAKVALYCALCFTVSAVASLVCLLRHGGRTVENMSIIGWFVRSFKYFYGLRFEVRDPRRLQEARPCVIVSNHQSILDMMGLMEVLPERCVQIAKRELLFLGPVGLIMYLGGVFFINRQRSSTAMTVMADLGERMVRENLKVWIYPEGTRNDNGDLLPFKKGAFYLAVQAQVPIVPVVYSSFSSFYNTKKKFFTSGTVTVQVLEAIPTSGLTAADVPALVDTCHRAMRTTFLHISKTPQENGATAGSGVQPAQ
inactive: crizotinib -0.097 | [4] 0.006 | gandotinib -0.145 | tozasertib 0.048 | doramapimod 0.1 | [5] 0.021 | nilotinib -0.044 | [1] 0.046 | [2] -0.037 | quisinostat 0.006 | tipifarnib 0.029 | [7] 0.018 | [8] 0.02

ABCA3 (UniProt Q99758)
Sequence of UniProt Q99758 (Q99758 whole entry, looked up): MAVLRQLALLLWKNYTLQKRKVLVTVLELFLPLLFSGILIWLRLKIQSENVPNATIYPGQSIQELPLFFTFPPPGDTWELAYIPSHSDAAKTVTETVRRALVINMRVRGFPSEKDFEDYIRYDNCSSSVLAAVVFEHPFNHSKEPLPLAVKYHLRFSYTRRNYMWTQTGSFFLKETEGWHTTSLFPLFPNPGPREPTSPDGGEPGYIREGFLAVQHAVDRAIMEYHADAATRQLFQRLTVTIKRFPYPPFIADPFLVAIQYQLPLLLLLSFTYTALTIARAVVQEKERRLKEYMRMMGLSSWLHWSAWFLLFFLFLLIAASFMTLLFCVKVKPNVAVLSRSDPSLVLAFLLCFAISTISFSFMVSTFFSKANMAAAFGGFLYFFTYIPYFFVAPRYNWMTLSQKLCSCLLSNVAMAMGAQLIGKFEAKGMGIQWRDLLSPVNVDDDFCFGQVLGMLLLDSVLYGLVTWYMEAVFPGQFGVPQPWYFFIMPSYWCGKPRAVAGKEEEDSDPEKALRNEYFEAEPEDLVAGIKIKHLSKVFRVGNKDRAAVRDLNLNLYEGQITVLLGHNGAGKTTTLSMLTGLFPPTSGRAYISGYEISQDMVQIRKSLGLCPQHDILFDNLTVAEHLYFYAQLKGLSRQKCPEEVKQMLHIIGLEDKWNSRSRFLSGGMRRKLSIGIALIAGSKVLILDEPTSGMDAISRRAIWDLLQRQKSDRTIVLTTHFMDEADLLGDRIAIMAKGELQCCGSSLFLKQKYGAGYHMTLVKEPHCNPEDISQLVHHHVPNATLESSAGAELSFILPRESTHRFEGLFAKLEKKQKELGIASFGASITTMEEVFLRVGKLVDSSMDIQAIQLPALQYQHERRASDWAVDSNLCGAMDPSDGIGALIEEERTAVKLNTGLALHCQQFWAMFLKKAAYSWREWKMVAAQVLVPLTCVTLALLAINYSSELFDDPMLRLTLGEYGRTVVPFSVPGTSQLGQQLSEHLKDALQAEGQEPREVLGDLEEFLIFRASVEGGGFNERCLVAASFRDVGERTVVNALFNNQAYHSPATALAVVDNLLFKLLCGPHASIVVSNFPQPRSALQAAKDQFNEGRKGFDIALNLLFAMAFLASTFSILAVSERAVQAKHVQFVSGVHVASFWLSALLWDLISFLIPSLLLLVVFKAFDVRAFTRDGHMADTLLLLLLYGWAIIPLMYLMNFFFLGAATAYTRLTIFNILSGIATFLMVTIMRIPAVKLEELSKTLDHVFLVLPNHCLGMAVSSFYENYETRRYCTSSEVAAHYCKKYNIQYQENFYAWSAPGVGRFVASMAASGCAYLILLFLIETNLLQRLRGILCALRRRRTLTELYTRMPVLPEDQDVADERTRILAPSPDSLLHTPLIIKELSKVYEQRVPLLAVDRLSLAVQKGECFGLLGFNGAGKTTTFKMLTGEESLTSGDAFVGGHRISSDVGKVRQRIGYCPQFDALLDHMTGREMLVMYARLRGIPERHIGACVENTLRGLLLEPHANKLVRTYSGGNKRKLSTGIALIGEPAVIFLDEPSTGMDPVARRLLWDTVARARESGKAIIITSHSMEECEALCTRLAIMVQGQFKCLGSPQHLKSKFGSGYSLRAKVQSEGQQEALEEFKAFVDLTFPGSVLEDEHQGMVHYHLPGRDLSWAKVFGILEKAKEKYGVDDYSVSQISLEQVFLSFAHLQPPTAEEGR
active: crizotinib -0.469
inactive: lapatinib 0.025 | pictilisib -0.028 | [4] -0.156 | duvelisib 0.061 | gandotinib 0.113 | tozasertib -0.16 | doramapimod 0.203 | bafetinib -0.006 | [5] -0.075 | dasatinib 0.044 | [6] -0.066 | quisinostat 0.08 | [7] -0.092 | [3] 0.001 | [8] -0.019

AIMP2 isoform 2 (UniProt Q13155)
Sequence of UniProt Q13155 (Q13155 whole entry, looked up): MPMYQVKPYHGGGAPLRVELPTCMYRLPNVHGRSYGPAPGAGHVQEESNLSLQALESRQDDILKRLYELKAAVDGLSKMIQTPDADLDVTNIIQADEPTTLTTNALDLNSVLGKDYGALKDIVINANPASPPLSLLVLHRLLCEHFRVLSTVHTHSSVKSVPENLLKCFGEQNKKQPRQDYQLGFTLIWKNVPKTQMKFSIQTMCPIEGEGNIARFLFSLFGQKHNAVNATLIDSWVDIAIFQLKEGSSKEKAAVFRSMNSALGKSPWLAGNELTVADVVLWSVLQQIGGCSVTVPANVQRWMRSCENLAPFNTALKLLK
inactive: lapatinib -0.058 | pictilisib -0.148 | crizotinib -0.036 | doramapimod -0.019 | bafetinib -0.082 | quisinostat -0.106 | [7] 0.067 | [3] 0.017

ACAT1, A0A5F9ZHJ0
inactive: [4] -0.151 | gandotinib -0.075 | [5] 0.208 | nilotinib -0.176 | [1] 0.063 | [2] 0.024 | tipifarnib 0.07

ALKBH7 (UniProt Q9BT30)
Sequence of UniProt Q9BT30 (Q9BT30 whole entry, looked up): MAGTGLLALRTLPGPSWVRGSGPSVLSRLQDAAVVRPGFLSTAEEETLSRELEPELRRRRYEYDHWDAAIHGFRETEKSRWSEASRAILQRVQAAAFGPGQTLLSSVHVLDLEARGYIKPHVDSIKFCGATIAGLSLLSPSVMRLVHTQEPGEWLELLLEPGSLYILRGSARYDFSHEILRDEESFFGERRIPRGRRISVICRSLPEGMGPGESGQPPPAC
inactive: crizotinib -0.049 | [4] 0.289 | duvelisib 0.091 | gandotinib 0.08 | tozasertib -0.045 | doramapimod -0.062 | [5] 0.187 | nilotinib -0.039 | [1] -0.04 | dasatinib -0.017 | [2] -0.452 | [6] -0.226 | quisinostat 0.006 | tipifarnib 0.107 | [7] 0.044 | [8] -0.099
